The source of these data is PubChem BioAssay.

Values joined by “and” are separate entries in the source; they are usually repeats but may differ in a detail not shown here. Equal entries are not always repeated. Records with an inconclusive call do not appear. Some structures have more than one record in an assay (separate samples or runs), and their calls can disagree. Active and inactive are the calls of the source. Unless noted, the rule behind the calls is not given here.

Experiment [1] is described as follows: liver-stage malaria parasite load reduction – cell-based, known kinase inhibitor set, luminescence, hepatoma host viability (AID 624392).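 Note: infected cells incubated roughly two days before readout.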 Particulars: Plasmodium liver stage in hepatoma cells, luciferase luminescence, concentration not given here; liver cell % of control: measured here: host liver cell viability; parasite % of control: stronger effect = lower value.
A short description of experiment [2]: altered dexamethasone sensitivity, NF-kB reporter, cell-based, luciferase, IL-1B stimulus (AID 624486).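 For percent of negative control (+Dex): 100% = mean signal of vehicle control wells on the plate.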 Particulars: IL-1B + dexamethasone, luminescence; percent of negative control (+Dex): actives lie on both sides, concentration not given here; z-score: measured here: IL-1B alone, no Dex.
Experiment [3] is described as follows: C. elegans survival during P. aeruginosa infection – whole organism (AID 651566).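 Note: tested at 14 µM; sign flipped so higher z means a lower ratio.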 Particulars: C. elegans killed by P. aeruginosa, survival ratio.
Experiment [4] in a line: pro-inflammatory signaling induction in mouse macrophages – cell-based, murine, luminescence (AID 652131). To be noted: murine macrophage pro-inflammatory reporter, stronger effect = higher value.
Experiment [5] has as its target Cellular tumor antigen p53 (Homo sapiens) (UniProt P04637). Nature of the experiment: GFP-p53 level modulators in HPV16+ cells – imaging, known kinase inhibitor set, EGFP/DsRed ratio (AID 1053116).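 Note: cells exposed to compounds for 24 h at 37 °C before reading.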 To be noted: GFP-p53 stability, stronger effect = higher value; EGFP object count: measured here: GFP-p53 positive objects count.
Experiment [6] is described as follows: inducers of IRF3 signaling, differentiated THP-1 – cell-based, PMA-stimulated THP-1, luminescence (AID 1053176). Particulars: PMA-differentiated THP-1, IRF3 reporter luminescence; stronger effect = higher value.
Experiment [7] is described as follows: viability loss in pontine glioma line – cell-based, SU-DIPG-XVII, MIPE5.0, CellTiter-Glo, qHTS, dose response (AID 1347060; cut-off not given, nearly all actives have AC50 up to about 26 µM;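 note: cells exposed to compound for 48 hours before viability readout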). Particulars: CellTiter-Glo ATP luminescence. (In general: ATP-based viability assays read luminescence as a measure of living cells.)
The nature of experiment [8]: viability loss in pontine glioma line – cell-based, SU-DIPG-XXV, MIPE5.0, CellTiter-Glo, qHTS, dose response (AID 1347065; cut-off not given, nearly all actives have AC50 up to about 26 µM;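 note: cells exposed to compound for 48 hours before ATP readout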). To be noted: CellTiter-Glo ATP luminescence.
Experiment [9] can be described thus: JHH-DIPG-1 glioma cell viability, MIPE5.0 library, CellTiter-Glo luminescence, qHTS (AID 1347067; cut-off not given, nearly all actives have AC50 up to about 26 µM;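 note: cells exposed to compound for 48 hours before readout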). Particulars: JHH-DIPG-1 glioma viability, CellTiter-Glo ATP luminescence.
Experiment [10] can be described thus: MELAS cybrid and Rieske KO viability enhancers – cell-based, MELAS cybrids, Rieske KO mouse fibroblasts, CellTiter-Glo, primary screen (AID 1508586;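 active = mean z-score across replicates of 1.96 or higher in either the MELAS or the Rieske mutant cell line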;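 note: z relative to plate mean and SD of compound and empty wells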). Particulars: low glucose.
Experiment [11] is described as follows: P. berghei load reduction in hepatocytes – cell-based, HepG2, luciferase luminescence, HepG2 viability, primary screen (AID 624349; in the data active = parasite load remaining mostly below about 12%, no sharp cut-off; inactive = mostly above about 10%;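 note: 100% = mean of DMSO negative control wells on the same plate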). To be noted: P. berghei liver stage in HepG2, luciferase luminescence, concentration not given here; parasite load remaining: stronger effect = lower value; viability: measured here: HepG2 viability without parasites.
The mark [12] stands for this setting: MELAS cybrid survival, CellTiter-Glo 48 h, stronger effect = higher value.
Where [13] appears, read: Rieske KO mouse fibroblast survival, CellTiter-Glo 72 h.

Cellular tumor antigen p53 (Homo sapiens), sequence (P04637 whole entry, looked up): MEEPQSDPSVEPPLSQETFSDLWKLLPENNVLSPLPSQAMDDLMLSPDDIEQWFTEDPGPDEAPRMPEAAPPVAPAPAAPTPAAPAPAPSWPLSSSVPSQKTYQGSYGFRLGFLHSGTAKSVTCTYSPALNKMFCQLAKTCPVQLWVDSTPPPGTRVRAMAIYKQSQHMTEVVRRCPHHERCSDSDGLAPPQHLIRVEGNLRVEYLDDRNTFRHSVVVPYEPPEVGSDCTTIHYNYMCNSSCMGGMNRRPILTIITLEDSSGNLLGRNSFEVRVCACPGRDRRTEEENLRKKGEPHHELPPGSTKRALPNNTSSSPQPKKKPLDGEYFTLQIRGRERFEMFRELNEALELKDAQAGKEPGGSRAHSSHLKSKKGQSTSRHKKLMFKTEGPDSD

In general, AC50 refers to the concentration at which the activity in the assay is half-maximal. Turning to `COc1ccc(-c2oc3ncnc(N)c3c2-c2ccc(NC(=O)Nc3cc(C(F)(F)F)ccc3F)cc2)cc1`, in experiment [1], the liver cell % of control is 50%. Further, the parasite % of control in experiment [1] was 186% (inactive). In addition, in [2], the percent of negative control (+Dex) is 93.5% (inactive). The z-score in experiment [2] is -2.24; in experiment [3], 0.785 (inactive); in experiment [4], -0.472 (inactive); in [10] (setting [12]), -1.1 (inactive); in [10] (setting [13]), -0.0748. Also, the EGFP object count in [5] turned out to be 6. Besides, the EGFP/DsRed ratio in [5] was 0.0596 (inactive). The fraction signal in experiment [6] is 0.007 (inactive). Moreover, the AC50 in experiment [7] was 3.72 µM (active); in experiment [8], 1.66 µM (active); in experiment [9] it was 9.34 µM (active).
Turning to `CCn1c(-c2nonc2N)nc2c(C#CC(C)(C)O)nc(OC[C@H](N)c3ccccc3)cc21`, the liver cell % of control in [1] came out at 91.7%. Further, in [1], the parasite % of control was 78.3% (inactive). In addition, the percent of negative control (+Dex) in experiment [2] was 106% (inactive). Further, the z-score in [2] was 1.86; in [3] it was 0.015 (inactive); in [4] it was -1.25 (inactive); in experiment [10] (setting [12]), -0.101 (inactive); in experiment [10] (setting [13]) it was 0.135. In [5], the EGFP object count was 7.5. Also, the EGFP/DsRed ratio in [5] was 0.207 (inactive). The fraction signal in [6] was -0.0025 (inactive).
The viability is a read-out of living cells in per cent, often relative to untreated cells. For the compound `Nc1nccc(-c2c(-c3ccc(F)cc3)ncn2C2CCNCC2)n1`, in experiment [11], the parasite load remaining is 50.2% (inactive) and the viability stood at 61.1%. For the same compound, in [1], the liver cell % of control is 79.4% and 93.7%; the parasite % of control is 77.2% (inactive) and 61.2% (inactive). Besides, in experiment [2], the percent of negative control (+Dex) is 136% (inactive) and 118% (inactive); the z-score is 1.59 and 1.56. Further, the z-score in experiment [3] is -0.995 (inactive) and 0.19 (inactive). In addition, in experiment [4], the z-score was 15.2 (active) and 4.36 (inactive). For the same compound, in [5], the EGFP object count is 12.5 and 3; the EGFP/DsRed ratio was 0.0782 (inactive) and 0.0295 (inactive). In addition, the fraction signal in experiment [6] was 0.0105 (inactive) and -0.008 (inactive). In experiment [10] (setting [12]), the z-score was -0.885 (inactive) and -0.815 (inactive). Moreover, in experiment [10] (setting [13]), the z-score is 0.00861 and -0.488.
In the case of `CCn1c(-c2nonc2N)nc2cnc(Oc3cccc(NC(=O)c4ccc(N(C)C)cc4)c3)cc21`, the liver cell % of control in experiment [1] stood at 88.6%. In addition, in experiment [1], the parasite % of control was 248% (inactive). Further, in experiment [2], the percent of negative control (+Dex) is 96% (inactive). For the same compound, the z-score in [2] is -0.295; in experiment [3], -0.06 (inactive); in [4], 1.22 (inactive); in experiment [10] (setting [12]) it was 0.0951 (inactive); in [10] (setting [13]) it was 0.0229. Moreover, the EGFP object count in experiment [5] was 3.5. Moreover, the EGFP/DsRed ratio in experiment [5] was 0.117 (inactive). The fraction signal in [6] is -0.0105 (inactive).
With `COc1ccc(-c2ccc3c(NC(=O)C4CC4)n[nH]c3n2)cc1`, the liver cell % of control in [1] was 119%. The parasite % of control in experiment [1] is 77.2% (inactive). The percent of negative control (+Dex) in experiment [2] was 130% (inactive). Also, the z-score in [2] was 2.11; in experiment [3], 0.15 (inactive); in [4] it was 2.53 (inactive); in experiment [10] (setting [12]), 1.36 (inactive); in experiment [10] (setting [13]), 0.0157. In experiment [5], the EGFP object count was found to be 6. The EGFP/DsRed ratio in experiment [5] was 0.0694 (inactive). In addition, the fraction signal in experiment [6] is 0.0035 (inactive).
Regarding `O=S(=O)(CCOCc1ccc(-c2ccc3ncnc(Nc4ccc(OCc5cccc(F)c5)c(Cl)c4)c3c2)o1)c1ccccc1`, the liver cell % of control in [1] turned out to be 105%. In addition, the parasite % of control in [1] was 111% (inactive). Besides, the percent of negative control (+Dex) in experiment [2] is 78% (inactive). Further, the z-score in [2] was -1.27; in experiment [3] it was -1.41 (inactive); in [4], -0.482 (inactive); in experiment [10] (setting [12]) it was -0.647 (inactive); in experiment [10] (setting [13]), -0.248. Further, in [5], the EGFP object count was determined as 2. In experiment [5], the EGFP/DsRed ratio was 0.0356 (inactive). Also, the fraction signal in experiment [6] is -0.003 (inactive).
As for `Cc1ccc(-c2cc3c(NC(=O)C4CC4)ncnc3o2)cc1`, the liver cell % of control in [1] stood at 108%. Further, the parasite % of control in experiment [1] is 92.7% (inactive). In addition, in experiment [2], the percent of negative control (+Dex) is 83.5% (inactive). The z-score was -0.295 in experiment [2]; -0.475 (inactive) in experiment [3]; -0.06 (inactive) in experiment [4]; -0.119 (inactive) in experiment [10] (setting [12]); 0.346 in experiment [10] (setting [13]). Further, in experiment [5], the EGFP object count is 4.5. For the same compound, the EGFP/DsRed ratio in [5] was 0.0878 (inactive). Besides, the fraction signal in experiment [6] is -0.004 (inactive).
